A selection: hits, their analogues and other compounds. The true share with any hit is near 15%.
VP16 counter = inhibits Gal4-VP16 luciferase reporter, ROR gamma counter-screen | Drosophila S2 Gal4-VP16 UAS-luciferase, luminescence, 20 h | Potency, µM (doses to about 53.6 µM), usual class: inhibitors | hit rate 3.5% among 310,000 | AID 2546;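 further: Gal4-VP16 expression switched on by copper sulfate through the metallothionein promoter; nearly all actives have a fitted effect of over 50% in size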
DT40 TDP1 no CPT = qHTS for Inhibitors of human tyrosyl-DNA phosphodiesterase 1 (TDP1): qHTS in cells in absence of CPT. DT40 Tdp1-/- hTDP1 cells, no CPT, ATP luminescence, 48 h. hit rate 15% among 420,000. Potency, µM (titrated, usually from 46.2 µM), most hits filed as inhibitors; further: nearly all actives have a fitted effect of over 55% in size
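Camptothecin absent (DMSO only). Human TDP1-complemented DT40 knockout cells, 400 cells/well, 37 °C for minimum 48 hr; ATP measured via CellTiter-Glo, 30 min dark incubation, luminescence.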
RORg inh = ROR gamma (mouse) transcription inhibition; AID 2551; Drosophila S2 Gal4-RORgamma UAS-luciferase reporter, 20 h; hit rate 5.4% among 310,000; Potency, µM (titrated, usually from 53.6 µM), most hits filed as inhibitors; P51450; further: nearly all actives have a fitted effect of over 60% in size
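Schneider cells (Drosophila), stable Gal4 DBD–ROR gamma + UAS-luc; 1 hr cmpd preincubation; Cu2+ induction 700 uM final; 20 hr ambient; luminescence.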
TDP1 cell CPT = growth inhibition of DT40 Tdp1-/-;hTDP1 cells with camptothecin (screen for TDP1 inhibitors) | chicken DT40 Tdp1-/-;hTDP1 cells + 20 nM CPT, ATP luminescence, 48 h | Potency, µM (titrated, usually from 46.2 µM), most hits filed as inhibitors | hit rate 12% among 420,000; further: nearly all actives have a fitted effect of over 55% in size
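Cell growth measured by CellTiter-Glo luminescence after a minimum 48 h, 37 C compound exposure with 20 nM CPT in Tdp1-knockout DT40 cells stably expressing hTDP1, seeded 400/well; qHTS titration format.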
ELG1 repair inh = ELG1-dependent DNA repair inhibition. Potency, µM (highest dose often 46.1 µM), hits mostly inhibitors. hit rate 2.3% among 330,000. HEK293T ELG1-luciferase reporter, luminescence, 16 h; DNA damage induced by 5-fluorouridine; further: nearly all actives have a fitted effect of over 55% in size
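Step one: seed 2,000 cells per well. Step two: pin-transfer compound or DMSO alongside 5-fluorouridine. Step three: incubate 16 hr, 37 °C, 5% CO2. Step four: add ONE-Glo, wait 30 min, read luminescence.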
ALOX12 inh = blocks human arachidonate 12S-lipoxygenase; P18054; purified 12hLO, xylenol orange hydroperoxide absorbance; Potency, µM (series often up to 108 µM), hits mostly inhibitors; hit rate 1.1% among 580,000; AID 1671190
Target sequence (P18054 whole entry, looked up): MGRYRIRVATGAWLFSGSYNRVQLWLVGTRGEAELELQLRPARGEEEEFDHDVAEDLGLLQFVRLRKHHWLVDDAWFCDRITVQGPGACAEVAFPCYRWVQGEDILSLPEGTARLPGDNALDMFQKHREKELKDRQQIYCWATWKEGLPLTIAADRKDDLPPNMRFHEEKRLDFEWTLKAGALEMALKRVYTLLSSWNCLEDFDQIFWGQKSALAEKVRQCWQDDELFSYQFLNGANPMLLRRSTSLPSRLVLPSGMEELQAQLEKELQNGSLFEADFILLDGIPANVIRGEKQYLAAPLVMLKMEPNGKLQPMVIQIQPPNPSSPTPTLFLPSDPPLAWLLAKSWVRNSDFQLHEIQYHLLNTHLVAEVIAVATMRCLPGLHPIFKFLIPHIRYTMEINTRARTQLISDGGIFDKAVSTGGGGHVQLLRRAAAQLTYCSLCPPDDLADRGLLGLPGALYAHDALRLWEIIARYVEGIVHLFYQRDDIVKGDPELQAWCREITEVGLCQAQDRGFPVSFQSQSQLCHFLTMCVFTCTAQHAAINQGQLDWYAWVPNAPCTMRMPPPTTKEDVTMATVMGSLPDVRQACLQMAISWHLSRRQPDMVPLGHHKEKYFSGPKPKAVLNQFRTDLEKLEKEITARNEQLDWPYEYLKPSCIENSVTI
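Purified human 12hLO at 150 nM in 25 mM Hepes, 0.01% Triton X-100, pH 7.0, preincubated 15 min at room temperature with compound. Reaction started with 40 uM arachidonic acid, 30 min at room temperature. Hydroperoxide measured by Fe-xylenol orange, 573/405 nm absorbance ratio.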
A number is an active result; n = inactive; u = inconclusive; x = no result shown; [ ] = remark or other dose. The call rests on the fitted dose curve; in most records, active means well fitted curve in the direction sought with a large enough effect; inconclusive means small, poorly fitted or top-dose-only effect, or another doubt; inactive means no such curve, though single readings can be large; an effect the other way counts as inactive or inconclusive.

SMILES	VP16 counter	DT40 TDP1 no CPT	RORg inh	TDP1 cell CPT	ELG1 repair inh	ALOX12 inh
O=C(COC(=O)c1nc(-c2ccccc2)n(-c2ccccc2)n1)Nc1cc(F)ccc1F	x	x	x	x	x	n
c1ccc(-n2ncc3c(NC4CCCCCC4)ncnc32)cc1	n	u	n	u	u	n
O=C(Cc1cccc(NC(=O)C2CCCN(C(=O)CCc3ccccc3)C2)c1)Nc1cccc(C(=O)N2CCCCC2)c1 (centres undefined)	x	20.6µM	x	16.4µM	x	n
COc1ccccc1CC(=O)N1CC[C@@H]2NC(=O)[C@H]3C[C@H](NC(=O)C4CCC4)CN3C(=O)[C@H]21	x	x	x	x	x	n
CC(/C=C/c1ccccc1F)=N\NC(=O)c1ccccc1	7.08µM	u	3.16µM	u	u	n
O=C1C=C(N(CCO)Cc2ccccc2)c2ccccc2C1=O	u	21µM	7.1µM	18µM	8.2µM	x
Cc1cccc(C)c1NC(=S)NNc1ncc(C(F)(F)F)cc1Cl	u	n	7.9µM	n	n	n
Nc1nc(Cl)nc2c1ncn2C1CC(O)C(CO)O1 (centres undefined)	x	u	x	0.18µM	n	n
O=C(c1ccccc1[N+](=O)[O-])n1cnc2ccccc21	n	n	n	n	n	n
O=C(c1ccco1)N1C[C@@H](CO)[C@H](c2ccncc2)C1	x	x	x	x	x	n
CCN(C)C(=O)C1=COC2=NC(=O)N(Cc3ccccc3)CCN12	x	x	x	x	x	n
COc1ccc2c(c1)c1ncnc(N3CCN(Cc4ccc5c(c4)OCO5)CC3)c1n2C	n	x	n	x	16.4µM	x
CC(=O)Oc1ccc(/C=N/NC(=O)CCSc2ccccc2)cc1	n	18µM	u	u	n	n
NC(=O)COc1cc(OCC(N)=O)c(Cl)cc1Cl	x	x	x	x	x	n
CCOc1cccc2cc(-c3cc(=O)oc4cc(O)ccc34)c(=O)oc12	x	x	x	x	x	n
COC(=O)[C@]12CCCCC=C1N(CCC1=CCCCC1)C(=O)[C@H](CC(=O)NCc1cccc(C(F)(F)F)c1)C2	x	23µM	x	u	x	n
CCN(CC)CCNC(=O)CSc1c2c(nc3cc(Cl)ccc13)CCCC2	n	u	n	u	u	n
Cn1ncc(C#N)c1/N=C/N(Cc1ccccc1)Cc1ccccc1	n	u	n	15µM	u	n
[2H]c1c([2H])c([2H])c(C(=O)c2sc(N3CCCCCC3)nc2-c2ccccc2)c([2H])c1[2H]	n	16µM	n	u	n	n
COc1ccc(-c2cc(NC(=O)CC3Sc4ccccc4NC3=O)ccc2OC)cc1 (centres undefined)	x	x	x	x	x	n
O=C(c1ccc(F)cc1)N1CCC(Cc2nc(-c3ccccc3)no2)CC1	x	x	x	x	x	n
COC(=O)C1=C(C)N(c2cc(Cl)cc(Cl)c2)C(=O)C1	n	8.2µM	u	7.31µM	n	u
CCCC[n+]1c(NCc2cc(Br)cc(Br)c2[O-])[nH]c2ccccc21	x	x	x	x	x	n
Cc1onc(-c2ccccc2)c1C(=O)OCC(=O)N(C)c1ccccc1	x	n	x	n	n	n
CCN(Cc1ccc2c(c1)OCO2)C(=O)CSc1nc(C)nc2sc(C)c(C)c12	x	u	x	u	18µM	n
SMILES	VP16 counter	DT40 TDP1 no CPT	RORg inh	TDP1 cell CPT	ELG1 repair inh	ALOX12 inh
COc1cccc(C(=O)Oc2ccccc2/C=C\C(=O)c2cc3ccccc3o2)c1	u	4.6µM	u	6.5µM	u	n
CCOCCn1c(=O)[nH]c2cc(C(=O)NCCN3CCCC3=O)ccc21	x	x	x	x	x	n
Cc1ccc(S(=O)(=O)N2CCCCC2)cc1C(=O)OCC(=O)N1c2ccccc2NC(=O)C1(C)C	x	u	x	u	u	n
CC1CN(C(=O)c2cccc(COc3ccc(Br)cc3)c2)CC(C)O1 (centres undefined)	n	13µM	u	20.6µM	u	n
NC(=O)C1CCN(C2=C(Cl)C(=O)c3ccccc3C2=O)CC1	n	2.9µM	n	2.3µM	u	n
COc1cccc(CNC(=O)CCC2CCN(S(=O)(=O)c3ccc(C)cc3)CC2)c1	x	x	x	x	x	n
CC(C)CN(C(=O)COC(=O)/C=C/c1ccc(Cl)c(Cl)c1)c1c(N)n(Cc2ccccc2)c(=O)[nH]c1=O	x	u	x	u	n	n
Cc1c(-c2ccccc2)c(=O)oc2ccc(OS(C)(=O)=O)cc12	x	x	x	x	x	n
C#CCN1CCC(C(=O)NCCN2CCCCC2)CC1	x	x	x	x	x	n
S=c1[nH]nc(-c2cc(-c3ccccc3)n[nH]2)n1/N=C/C=C/c1ccco1	n	u	u	n	n	40µM
CNC(=S)N/N=C/c1ccc(-c2ccc(Cl)c([N+](=O)[O-])c2)o1	3.5µM	9.2µM	4.5µM	8.2µM	u	n
CCCCC(CC)C(=O)NCCCCCCCCNC(=O)C(CC)CCCC (centres undefined)	x	x	x	x	x	n
COc1ccc(C2=CC(c3ccccc3F)n3ncc(C(=O)Nc4ccc(C)cc4)c3N2)cc1 (centres undefined)	x	21µM	x	5.2µM	x	n
O=C(NC(=S)Nc1ccc(NC(=O)c2cccs2)cc1)c1cc2ccccc2o1	7.94µM	u	7.08µM	13µM	n	n
COc1cccc(CCC(=O)N2CCC3(CC2)NC(=O)N(c2cccc(F)c2)N3)c1	x	x	x	x	x	5.62µM
Cc1cccc(N(C)c2nc3ccc(C(=O)c4ccccc4)cc3n3c(C)nnc23)c1	x	21µM	x	u	x	n
CCOC(=O)C(C)Sc1nc2c(cnn2-c2ccc(F)cc2)c(=O)[nH]1 (centres undefined)	n	u	n	21µM	n	n
O=C(N/N=C/c1ccco1)c1cccc(S(=O)(=O)Nc2ccccc2Cl)c1	n	n	u	n	n	n
O=C(NC(=S)Nc1ccc(Cl)cn1)C(c1ccccc1)c1ccccc1	4µM	23µM	4µM	u	u	n
O=C(Nc1cccc(C(F)(F)F)c1)c1cccc(NC(=O)c2cc(=O)c3ccccc3o2)c1	x	x	x	x	x	n
CC(=O)N1C[C@@H]2CCCN3CCC[C@@H]([C@H]23)[C@H]1CCCC(=O)NCCC1CCN(C(C)C)CC1	x	x	x	x	x	n
CCCNC(=O)CN(C)Cc1cccc2cccnc12	x	x	x	x	x	n
Cc1cc2c(NCCc3ccccc3)ncnc2s1	x	1.03µM	x	1.64µM	u	u
Cc1ccc(-c2nc3c4ccccc4ccn3c2Cc2ccccc2)cc1	x	u	x	u	x	n
CCCn1c(O)c(N=NC(=O)c2ccco2)c2ccccc21	u	11.6µM	u	13µM	u	n
